12-hLO inh = blocks human 12-lipoxygenase activity | purified 12-hLO, xylenol orange hydroperoxide absorbance | AID 1452 | 0.12% of 150,000 active | Potency, µM (titrated, usually from 57.1 µM), for inactives: at the highest dose activity change, negative = inhibition, actives largely listed as inhibitors | P18054; also: potency is read from the fitted curve at half-maximal effect; nearly all actives have a fitted effect of over 55% in size
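Hydroperoxide output read as Fe(III)-xylenol orange absorbance, 573-to-405 nm ratio, after 30 min reaction with 40 uM arachidonic acid. Enzyme: 150 nM purified human 12hLO, 15 min compound preincubation; 25 mM Hepes pH 7.0, room temperature.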
aGal spleen mod = inhibitors or activators of human alpha-galactosidase in spleen homogenate | Potency, µM (highest dose often 80 µM), without a hit: at the highest dose activity change, negative = inhibition, actives largely listed as inhibitors | 0.008% of 240,000 active | P06280 | human spleen homogenate, 4MU-alpha-Gal fluorescence, 40 min;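 also: potency is read from the fitted curve at half-maximal effect; 0% = enzyme with vehicle and -100% = no enzyme basal signal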
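Fluorogenic readout (Ex 365/Em 440 nm) of 4-methylumbelliferone released from 1 mM 4-MU-alpha-galactoside by spleen homogenate, 40 min at 37C, pH 5.0. Data normalized to no-enzyme and enzyme controls; Hill-equation AC50 from compound titrations.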
HPGD block = inhibitors of human 15-hydroxyprostaglandin dehydrogenase (HPGD); purified HPGD, NADH fluorescence kinetic, PGE2 substrate; Potency, µM, without a hit: at the highest dose activity change, negative = inhibition, most hits filed as inhibitors; 4.3% of 150,000 active; active = well fitted inhibition curve with a large enough effect, not every such curve was filed as active; inconclusive = small, poorly fitted or top-dose-only effect, or another doubt; inactive = no such curve, though single readings can be large or run the other way; also: potency is read from the fitted curve at half-maximal effect
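20 nM HPGD preincubated 15 min at room temperature with compound in 50 mM Tris-HCl pH 8, 0.01% Tween 20. Started with 1 mM NAD+ and 30 uM prostaglandin E2; NADH fluorescence (360/450 nm) read 5 times over 30-s intervals, last minus first.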
PNC assembly inh = inhibitors of perinucleolar compartment assembly | PC3M PTB-GFP, PNC prevalence imaging, 16 h; hits give low values | activity change (PNC), negative = inhibition, % at 10 µM | 3.1% of 140,000 active;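 active = readout at or below -70, meaning at least 70% loss of cells showing the perinucleolar compartment, a nuclear body marking cancer cells; inconclusive = readout between -30 and a set limit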;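 also: plate controls were DMSO wells for no effect and camptothecin positive control wells for full effect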
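PC3M cells stably expressing PTB-GFP, 750–1000 cells/well, treated 16 h at 37 °C with compound (23 nl of library stock), in duplicate. After paraformaldehyde fixation and Hoechst stain, imaged at 20x; PNC prevalence scored by image analysis.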
GLA inh pH 4.5 = blocks human alpha-galactosidase A at pH 4.5; P06280; purified enzyme, 4-MU-alpha-Gal fluorescence, pH 4.5; activity change, negative = inhibition, % at 105 µM; 230,000 tested, under 10 active; AID 1467;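 also: 0% = full activity with enzyme and -100% = basal without enzyme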
Target sequence (P06280 whole entry, looked up): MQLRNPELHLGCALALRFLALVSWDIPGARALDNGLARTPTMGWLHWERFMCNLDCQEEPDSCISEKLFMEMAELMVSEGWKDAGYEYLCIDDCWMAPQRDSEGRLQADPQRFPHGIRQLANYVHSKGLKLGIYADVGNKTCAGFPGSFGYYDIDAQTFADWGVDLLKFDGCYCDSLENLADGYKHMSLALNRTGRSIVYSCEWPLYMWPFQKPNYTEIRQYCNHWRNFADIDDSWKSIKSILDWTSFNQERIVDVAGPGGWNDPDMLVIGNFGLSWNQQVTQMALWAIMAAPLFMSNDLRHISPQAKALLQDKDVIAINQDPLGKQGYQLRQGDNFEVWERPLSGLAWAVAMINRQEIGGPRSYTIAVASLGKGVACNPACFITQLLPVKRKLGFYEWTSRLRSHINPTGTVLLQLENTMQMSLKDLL
ALDH1A1 block = inhibitors of human aldehyde dehydrogenase 1A1; Purified ALDH1A1, NADH fluorescence, propionaldehyde substrate; Potency, µM (top dose mostly 75.3 µM), for inactives: at the highest dose activity, negative = inhibition, actives largely listed as inhibitors; 7.3% of 220,000 active; active = well fitted inhibition curve with a large enough effect, not every such curve was filed as active; inconclusive = small, poorly fitted or top-dose-only effect, or another doubt; inactive = no such curve, though single readings can be large or run the other way;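 also: potency is read from the fitted curve at half-maximal effect; plate controls were no enzyme wells and a reference inhibitor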
Active calls of the source: *; ? = inconclusive; . = no result given; [ ] = another dose, or the depositor's remark. Compounds with a hit are over-represented: about 10% of the library has one in this group of screens. Unless noted, calls follow the shape of the dose curve; as a rule, active = well fitted curve in the direction sought with a large enough effect; inconclusive = small, poorly fitted or top-dose-only effect, or another doubt; inactive = no such curve, though single readings can be large; an effect the other way counts as inactive or inconclusive. Unless noted, % is scaled to controls: 0 for no effect and ±100 for the full control effect.

SMILES	12-hLO inh	aGal spleen mod	HPGD block	PNC assembly inh	GLA inh pH 4.5	ALDH1A1 block
O=C(Nc1cccnc1)c1ccc2nc(-c3ccccc3)c(-c3ccccc3)nc2c1	.	-1%	.	.	-10	18µM*
CCCn1c(SCC(=O)NCCc2ccccc2)nnc1C(C)C	.	10%	.	.	-10	.
CCc1nc(SCC(=O)N2CCN(C(=O)c3ccco3)CC2)c2c3c(sc2n1)CCCC3	-7%	8%	-27%	-22	-17	28µM*
O=C(NCc1ccc(F)cc1)c1ccc(CS(=O)(=O)Cc2ccc(F)cc2)o1	-8%	-1%	-1%	17	4	0%
CCN=C(Nc1ccc2c(c1)OCO2)SC1CC(=O)N(c2ccccc2F)C1=O (stereo not drawn)	-5%	8%	-5%	-17	-9	18µM*
C[C@]12CCC3c4ccc(O)cc4CCC3C1CCC2=O (stereo partly drawn)	-2%	-11%	-1%	.	3	2%
CCC1CCCCN1S(=O)(=O)c1ccc(NC(=O)c2cccs2)cc1 (stereo not drawn)	-5%	-1%	-12%	-100*	-6	15%
CCN(CC)c1ccc(C=Nc2cc(C)ccc2C)c(O)c1	-5%	1%	-1%	8	-4	?
O=C(CCn1c(=O)sc2ccccc21)NCc1ccc2c(c1)OCO2	3%	0%	-9%	-119*	3	?
CCOC(=O)c1ccc(N(CC(=O)NC2CCCC2)C(=O)CNC(=O)c2ccco2)cc1	0%	-6%	-6%	-85*	0	-8%
Cc1noc(C)c1-c1nccc(N2CCNCC2)n1	8%	-7%	-6%	.	-10	5%
N#CC1=C(N)N(c2ccc(Oc3ccccc3)cc2)C(=O)C1	-7%	13%	-2%	18	-6	25µM*
NCCNS(=O)(=O)c1cccc2cnccc12	-1%	-4%	2%	.	-4	-6%
Cc1ccc(S(=O)(=O)c2c(COC(=O)c3ccccc3Cl)c(-c3ccccc3)nn2C)cc1	7%	2%	-13%	4	0	-9%
Cc1c(/C(O)=C2/C(=O)C(=O)N(CCN3CCOCC3)C2c2ccccn2)cnn1-c1ccccc1 (stereo not drawn)	.	-2%	.	.	0	?
O=C(OCC(=O)N1CCc2ccccc21)C1=COCCO1	-2%	-6%	-12%	?	-4	14µM*
O=C(NC1CC1)C1CCN(C2CCN(C(=O)c3ccc4cccc(F)c4n3)CC2)CC1	.	-2%	.	.	5	7%
CC(=O)Nc1cc(OC(=O)c2ccco2)cc(OC(=O)c2ccco2)c1	-3%	-3%	-9%	8	7	13%
COc1ccc(OC)c(S(=O)(=O)Nc2cc(C(=O)O)ccc2N2CC3CC(C2)c2cccc(=O)n2C3)c1 (stereo not drawn)	.	0%	.	.	6[21.1 µM]	-4%
CN1CCc2nc(NC(=O)c3cccc(S(=O)(=O)N4CCc5ccccc54)c3)sc2C1	17%	1%	-13%	-11	-10	13µM*
Cc1ccc(S(=O)(=O)NCCSCc2ccco2)cc1	.	7%	.	.	7	20µM*
CN(CCc1ccc(Cl)c(Cl)c1)CCN1CCCCCC1	-2%	-3%	1%	.	-10	-6%
O=C(c1ccc(N2CCOCC2)cc1)c1cccs1	-1%	7%	13µM*	?	-25	?
CC1=C(C(=O)Nc2cccc(F)c2)C(c2ccsc2)C2=C(CC(C)(C)CC2=O)N1 (stereo not drawn)	-1%	12%	?	-81*	2	?
CCCC(=O)Nc1sc(C)c(C)c1C#N	.	5%	.	.	-10	?
CC1(C)CC(=O)C(C=NCCN2CCN(C(=O)NC34CC5CC(CC(C5)C3)C4)CC2)=C(O)C1	-3%	4%	-9%	-10	-13	16µM*
CC(C)C(=O)NC(=S)Nc1ccccc1C(=O)Nc1ccccc1	4%	1%	-10%	94	3	-1%
CC1(C)C(=O)C(c2ccccc2)=C2CN3C(=O)N(CCc4ccccc4)C(=O)C3(Cc3ccc(F)cc3)C=C21 (stereo not drawn)	-1%	4%	-13%	.	-13	-8%
O=C(COC(=O)/C=C/C(=O)OCC(=O)NC12CC3CC(CC(C3)C1)C2)NC12CC3CC(CC(C3)C1)C2	2%	2%	-18%	7	6	4µM*
O=C(N/N=C/c1ccc(OCC(=O)N2CCCCC2)cc1)c1ccccc1O	-4%	4%	22µM*	-9	-1	-6%
